Results published in paper PMC4336329 (PLoS ONE, 2015).
Hit rate of the full screen: of about 310,000 compounds, about 2,200 (0.71%) showed an effect of 50% or more. Effects have a minus sign here. Only a selection was taken, and strong results are over-represented in it overall.

biological target: human ether-à-go-go-related gene (hERG) potassium channel (human, UniProt Q12809); test: primary screen, population patch clamp on CHO cells stably expressing hERG; higher = less effect of the substance
Sequence (Q12809 whole entry, looked up): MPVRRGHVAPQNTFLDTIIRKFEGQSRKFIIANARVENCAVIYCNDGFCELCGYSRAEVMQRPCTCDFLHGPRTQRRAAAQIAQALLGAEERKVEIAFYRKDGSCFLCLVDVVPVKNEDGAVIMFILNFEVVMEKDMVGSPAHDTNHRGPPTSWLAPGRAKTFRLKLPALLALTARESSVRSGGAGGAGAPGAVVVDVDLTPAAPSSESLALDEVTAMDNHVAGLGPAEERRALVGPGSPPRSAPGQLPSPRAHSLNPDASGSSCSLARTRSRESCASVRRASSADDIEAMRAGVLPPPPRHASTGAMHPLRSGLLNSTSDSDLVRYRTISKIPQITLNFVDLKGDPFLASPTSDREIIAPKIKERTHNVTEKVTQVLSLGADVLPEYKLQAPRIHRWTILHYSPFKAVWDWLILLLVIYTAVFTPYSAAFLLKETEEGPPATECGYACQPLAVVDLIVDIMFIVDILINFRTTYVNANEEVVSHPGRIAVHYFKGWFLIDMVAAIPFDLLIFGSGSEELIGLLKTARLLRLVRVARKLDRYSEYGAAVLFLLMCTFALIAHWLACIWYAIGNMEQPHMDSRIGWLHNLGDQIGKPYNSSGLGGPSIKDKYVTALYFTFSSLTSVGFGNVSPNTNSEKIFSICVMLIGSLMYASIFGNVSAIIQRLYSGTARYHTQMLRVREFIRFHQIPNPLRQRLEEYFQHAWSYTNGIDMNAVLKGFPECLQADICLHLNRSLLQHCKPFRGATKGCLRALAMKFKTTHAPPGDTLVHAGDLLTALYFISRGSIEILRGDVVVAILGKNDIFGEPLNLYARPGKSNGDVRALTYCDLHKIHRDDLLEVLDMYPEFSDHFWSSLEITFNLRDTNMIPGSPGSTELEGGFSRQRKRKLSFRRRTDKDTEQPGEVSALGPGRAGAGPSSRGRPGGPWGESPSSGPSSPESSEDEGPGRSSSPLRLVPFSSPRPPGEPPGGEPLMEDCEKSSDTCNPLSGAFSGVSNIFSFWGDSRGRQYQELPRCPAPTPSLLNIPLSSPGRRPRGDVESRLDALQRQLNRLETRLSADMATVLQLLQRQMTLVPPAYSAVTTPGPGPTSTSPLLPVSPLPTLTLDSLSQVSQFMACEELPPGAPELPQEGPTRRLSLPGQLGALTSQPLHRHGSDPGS

Row | SMILES | hERG current change (%, negative = inhibition) at 1uM [%]
1 | COc1ccc(CCNC(=O)CN2C(=O)NC(Cc3c[nH]c4ccccc34)C2=O)cc1 (stereo not shown) | 9.58
2 | CCOC(=O)c1ccc(NC(=O)[C@@H](NC(N)=O)C(C)C)cc1 | -0.13
3 | O=C(Cn1nc(Br)nc1Br)c1ccccc1 | 10.2
4 | CCOC(=O)c1cc2c(=O)n3ccccc3nc2n(CCCOC)c1=NC(=O)c1ccncc1 | -40
5 | CCOC(=O)C1(CCCc2ccccc2)CCN(Cc2ccn[nH]2)CC1 | -27.8
6 | COc1cc(OC)cc(C(=O)N2CCN(Cc3ccccc3Br)CC2)c1 | 9.25
7 | CC(=O)N1CC(C)Sc2ccc(S(=O)(=O)NCc3ccc(Cl)cc3)cc21 (stereo not shown) | 1.91
8 | CC(c1ccncn1)N(C)C(=O)c1ccc2oc(Cc3ccccc3)nc2c1 (stereo not shown) | 9.8
9 | COc1ccc(CN2CCN(c3ccccc3OC)CC2)c(OC)c1.O=C(O)C(=O)O | -47.7
10 | O=C(NCCCn1cccn1)C1CCC(=O)N(Cc2ccccc2F)C1 (stereo not shown) | 7.05
11 | CC(C)Oc1cccc(C(=O)C2CCCN(Cc3cccn3-c3ccccn3)C2)c1 (stereo not shown) | -81.7
12 | O=C(Nc1nnc(-c2ccccc2)s1)c1ccccc1F | 13.3
13 | CC(=O)N=c1c(C#N)cc2c(=O)n3cccc(C)c3nc2n1CCCOC(C)C | -13.3
14 | COc1ccccc1N1CCN(CCCCOc2c(OC)cccc2OC)CC1.O=C(O)C(=O)O | -38.6
15 | CSc1ccc(CN2CCC(C(=O)NCc3ccc(C)cc3)CC2)cc1.O=C(O)C(=O)O | -76.1
16 | CCCc1cc(=O)oc2c(C)c(OCC(=O)NCCN3CCOCC3)ccc12 | -6.02
17 | CCOC(=O)N1CCN(C(=O)/C(=C/c2ccc(OC)cc2)NC(=O)c2ccccc2)CC1 | -27.1
18 | CCCCc1ccc(NC(=S)NN2CCOCC2)cc1 | 12.1
19 | C=CCNC(=O)/C(=C\c1ccc([N+](=O)[O-])cc1)NC(C)=O | 8.68
20 | CC(=O)Nc1cccc(C(=O)OCC(=O)NC(C)c2ccc(F)cc2)c1 (stereo not shown) | 16.1
21 | CCCC(O)(CCN1CCOCC1)c1ccc(Br)cc1.Cl (stereo not shown) | 7.3
22 | CCCn1c(=N)n(CC(O)COc2ccc(C)cc2)c2ccccc21.Cl (stereo not shown) | -68

Row | SMILES | hERG current change (%, negative = inhibition) at 1uM [%]
23 | O=C(NC(CC(=O)N1CCN(c2ccccc2)CC1)c1ccccc1)c1ccccc1Cl (stereo not shown) | -19.6
24 | O=S(=O)(c1ccc(OCC(O)CN2CCC(Cc3ccccc3)CC2)cc1)N1CCOCC1 (stereo not shown) | -10.3
25 | Cc1cc(O)c(C(=O)/C=C/c2ccccc2O)c(=O)o1 | 8.29
26 | COC(=O)C1=C(C)NC(=O)C1(Nc1nccs1)C(F)(F)F (stereo not shown) | 8.37
27 | O=C(O)c1ccc(S(=O)(=O)N2CCC3(CC2)CC(=O)c2ccccc2O3)cc1 | 10.5
28 | CC(C)OCCCn1c(=N)c(C(N)=S)cc2c(=O)n3ccccc3nc21 | -74.5
29 | CCOC(=O)C1(Cc2ccc(Cl)cc2)CCN(CCCn2cccn2)CC1 | -77
30 | CCOC(=O)N1CCC(NC(=O)c2cnn3cccnc23)CC1 | -4.76
31 | CCOc1ccc(N2C(=O)c3cccnc3C2Nc2ccc(OC)cc2)cc1 (stereo not shown) | 1.01
32 | CCCn1c(N)c(C(=O)CN(C)CC(=O)Nc2cccc(F)c2)c(=O)[nH]c1=O | -73.1
33 | COc1ccc(N2CCN(CC(O)COC(c3ccccc3)c3ccccc3)CC2)cc1 (stereo not shown) | -14.2
34 | CN1CCN(C(=O)/C(=C\c2cccs2)NC(=O)c2ccco2)CC1 | -65.2
35 | COc1ccc(OCc2nnc(SCc3ccc(C(=O)O)cc3)o2)cc1 | 16.6
36 | CCCCCCN1C2=NCCCN2c2ccccc21.Cl | -73.7
37 | CCN(CC)CCN(Cc1cc2cc(C)ccc2[nH]c1=O)C(=S)Nc1ccccc1 | -23.4
38 | Cc1ccc(C(=O)N/C(=C\c2ccc(-c3ccccc3[N+](=O)[O-])o2)C(=O)NCCCN2CCOCC2)cc1 | -11.2
39 | O=C(NCc1ccc(Cl)cc1)c1noc2c1CCCCC2 | -6.49
40 | COc1cccc(/C=C/C(=O)OCC(=O)NC2CC2)c1 | 10.5
41 | CCCN(C(=O)CCl)C1=CCCCC1 | 26.6
42 | C=CCn1c(SCC(=O)Nc2sccc2C(N)=O)nc2ccc(Cl)cc2c1=O | 1.53
43 | CCC(=O)Nc1ccc2oc(-c3ccccc3Br)nc2c1 | 9.07
44 | O=C(/C=C/c1cccc(F)c1)NC1CCN(Cc2ccccc2)CC1 | -51.4

Row | SMILES | hERG current change (%, negative = inhibition) at 1uM [%]
45 | O=C1C2CCCCN2C(=O)N1CCCN1CCN(c2ccc(F)cc2)CC1 (stereo not shown) | -3.12
46 | Cc1ccc(S(=O)(=O)N2CCN(c3ccccc3)CC2)cc1C(N)=O | -52
47 | CC(C)(C)S(=O)(=O)c1cnc2c(-c3ccsc3)cnn2c1N | 15.9
48 | COC(=O)c1c(NC(=O)CN2C(=O)C(=O)N(CC(C)C)C2=O)sc(C)c1C | 9.77
49 | COCCCNC(=O)CN(c1cc(Cl)cc(Cl)c1)S(C)(=O)=O | 8.12
50 | COc1cc(OC)cc(C(=O)Nc2cccc3cccnc23)c1 | 19.3
51 | CCOC(=O)c1oc2ccccc2c1NC(=O)c1ccc(S(=O)(=O)N2CCCC2)cc1 | -6.45
52 | Cc1ccccc1-c1ccc(/C=C2/SC(N3CCOCC3)=NC2=O)o1 | -3.7
53 | COc1nccc(-c2ccc(F)cc2)c1C#N | 16.9
54 | CC1(C)CC(NC(=O)C2CCN(S(=O)(=O)c3ccc(F)cc3)CC2)CC(C)(C)N1 | 16.9
55 | Br.Nc1nc(-c2ccc(Br)cc2)cs1 | -2.25
56 | COc1ccc(NS(=O)(=O)NC(=O)c2c[nH]c3ccccc23)cc1 | 9.58
57 | COc1ccc(Cn2nnnc2C(c2ccc(C)cc2)N2CCN(C3CCCC3)CC2)cc1.Cl (stereo not shown) | -32.4
58 | O=C(NCCCN1CCOCC1)c1onc(CSc2ccccc2)c1C(=O)NCCCN1CCOCC1 | 14.7
59 | CCc1ccc(-c2nc(CN3CCC(C(=O)NCCc4ccc(OC)c(OC)c4)CC3)c(C)o2)cc1 | -40
60 | Cc1nc(-c2ccccc2)nc2[nH]c(C(C)C)cc(=O)c12 | -5.88
61 | COc1ccc(C[C@H]2CN3C(=NC[C@@H]3Cc3ccccc3)N2CCNC(=O)CCC2CCCCC2)cc1 | -60.4
62 | CCn1nc(C)c(/C=N/NC(=O)CSc2ccccn2)c1C | 10.3
63 | CC1(c2nnc(Cc3ccccc3)o2)CC(c2ccccc2[N+](=O)[O-])=NO1 (stereo not shown) | 0.886
64 | CCOC(=O)C1CCN(C(C)C(=O)c2c[nH]c3ccccc23)CC1 (stereo not shown) | -1.89
65 | CCOC(=O)N1CCC(NC(=O)c2cc(-c3ccc(F)cc3)[nH]c2C)CC1 | 11.6
66 | O=C(Nc1ccnn1C1CCN(CCCC2CCCC2)CC1)c1ccccc1Cl | -99

Row | SMILES | hERG current change (%, negative = inhibition) at 1uM [%]
67 | CC(=O)NCCc1nc(-c2ccc(Cl)cc2)no1 | 10.3
68 | COc1ccc(N2C(=O)CC(NCCNc3ccc([N+](=O)[O-])cn3)C2=O)cc1 (stereo not shown) | -13.7
69 | Cc1nc([N+](=O)[O-])cn1CC(=O)Nc1ccc(Cl)cc1 | 14.3
70 | CCc1nnc(NC(=O)C2CCC2)s1 | 3.46
71 | Cc1ccc(/C=C/C(=O)N2CCCN(C(=O)/C=C/c3ccc(C)cc3)CC2)cc1 | -53.5
72 | Clc1cccc(OCCCCN2CCCCC2)c1 | -4.66
73 | CC(=O)c1ccc(NC(=O)CN2CCC(C(=O)c3ccc(F)cc3)CC2)cc1 | 6.3
74 | Cc1ccc2nc3c(cc(C(=O)NC4CCCC4)c(=N)n3C3CCCCC3)c(=O)n2c1 | -86.2
75 | Cc1ccsc1C(=O)C1CCCN(Cc2cccn2-c2ccc(Cl)cn2)C1 (stereo not shown) | -84.3
76 | Cc1c(C(=O)O)c(C(=O)O)nc2ccc(N3CCOCC3)cc12 | 10.3
77 | COc1cccc(Cn2c(-c3cccs3)noc2=O)c1 | -8.06
78 | CCOC(=O)C1(CCOc2ccccc2)CCN(Cc2cccc(OC)c2O)CC1 | -54.1
79 | COc1ccccc1N1CCN(Cc2nc(N)nc(Nc3ccccc3)n2)CC1 | -33.8
80 | CCCCCCCN1C2=NCCCN2c2ccccc21.Cl | -21.6
81 | CCCn1c(SCC(=O)Nc2cccc(C(=O)OC)c2)nnc1-c1cccnc1 | -22.5
82 | Cn1c(SCc2ccc3c(c2)OCO3)nnc1-c1ccccc1 | 10.4
83 | CCn1cc(CN2CCC(C(=O)Nc3cccc(-c4cccc(F)c4)c3)CC2)cn1 | -29.2
84 | O=C(COC(=O)CCc1ccccc1)NCc1ccccc1 | 12.3
85 | O=C(/C=C/c1ccc([N+](=O)[O-])cc1)NCCN1C(=O)S/C(=C\c2ccc(F)cc2)C1=O | 2.19
86 | CC(=O)N1CCN(c2ccccc2NC(=O)Cc2ccc(Cl)cc2)CC1 | -17.2
87 | COc1ccc(C(=O)C2CCCN(Cc3cccc(C)n3)C2)c(OC)c1 (stereo not shown) | -58.3
88 | COC(=O)[C@H]1C[C@H](C(=O)O)[C@@H](C)C1(C)C | 9.34
